The values that follow come from PubChem BioAssay.

Several values for one entry are separate records, joined by “and”; a condition that tells them apart may be missing. Equal entries are not always repeated. Results filed as inconclusive are left out. Activity calls are given as the source filed them.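 How the source made its calls, unless noted: active means normalized viability below 100% at a tested concentration; inactive means the rest.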

A short description of test [1]: liver-stage malaria parasite growth inhibition, primary screen, cell-based, HepG2, luciferase luminescence, HepG2 viability (AID 624349; in the data active means parasite load remaining mostly below about 12%, no sharp cut-off; inactive means mostly above about 10%;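 further: 100% = mean of DMSO negative control wells on the same plate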). To be noted: P. berghei liver stage in HepG2, luciferase luminescence, concentration not given here; parasite load remaining: stronger effect = lower value; viability: measured here: HepG2 viability without parasites.
For test [2], the target named is 6-phosphogluconate dehydrogenase, decarboxylating (Homo sapiens) (UniProt P52209). In words: 6PGD enzyme inhibitors, primary screen, biochemical, human, recombinant enzyme, NADPH absorbance (AID 1159550;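 active means at least 20% inhibition of 6-phosphogluconate dehydrogenase activity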). To be noted: recombinant 6PGD, NADPH absorbance 341 nm; at 10 µM; stronger effect = higher value.
Test [3] in a line: differential killing of epithelial or mesenchymal cells, primary screen, imaging, PC-3E GFP, TEM4-18 mCherry, co-culture (AID 1345086;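 active means compounds killing one labelled cell type while sparing the other, by normalised counts and ratio limits, not self-fluorescent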;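 on all read-outs here: cells exposed to compound for 72 h before imaging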;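 on red/green cell ratio (normalised): normalised mesenchymal count divided by normalised epithelial count so high means epithelial killing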). To be noted: imaging cell counts, at 1 µM; for red/green cell ratio (normalised): actives lie on both sides, counts scaled to control wells, 1 = unselective.
A short description of test [4]: SU-DIPG-VI glioma cell viability, MIPE4.0 library, CellTiter-Glo luminescence, qHTS (AID 1347066; cut-off not given, nearly all actives have AC50 up to about 30 µM;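 further: cells exposed to compound for 48 hours before readout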). To be noted: CellTiter-Glo ATP luminescence.
Test [5] is described as follows: sensitizers of A549 cells to miR-34 induction, primary screen, imaging, A549 dox-inducible miR-34, nuclei and caspase counts (AID 1347080;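 active means compounds whose cell count with miR-34 switched on is under 0.7 times the count with it off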). To be noted: A549 miR-34 inducible, Hoechst nuclei count, 48 h.
A short description of test [6]: survival rescue of mitochondrial mutant cells in low glucose, primary screen, MELAS cybrids, Rieske KO mouse fibroblasts, CellTiter-Glo (AID 1508586;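 active means mean z-score across replicates of 1.96 or higher in either the MELAS or the Rieske mutant cell line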;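 further: z relative to plate mean and SD of compound and empty wells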). For orientation: ATP-based viability assays read luminescence as a measure of living cells.
Test [7] addresses Mitogen-activated protein kinase 7 (Homo sapiens) (UniProt Q13164). The test can be described thus: ERK5 transactivation activators in reporter cells, primary screen, cell-based, HTS (AID 1508626;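 active means luciferase signal above three times the same-plate solvent-only control wells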;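 further: luciferase driven by Gal4-ERK5 fusion binding five Gal4 sites before minimal TATA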). To be noted: HeLa Gal4-ERK5 transactivation, 18 h, at 5 µM, stronger effect = higher value.
Test [8] in a line: ovarian cancer cell viability with rucaparib, profiling panel, oncology-focused library, rucaparib conditional (AID 1508598). To be noted: patient-derived ovarian cancer cells, CellTiter-Glo viability, 144 h, stronger effect = lower value.
The nature of test [9]: viability rescue of complex I mutant cybrids, primary screen, cell-based, galactose medium, ATP luminescence (AID 1645843;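 active means z-score of at least 1.8 in each of two replicates, scored against plate mean and spread of sample wells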;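 further: positive z means more ATP and so rescue of galactose-driven cybrid death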). To be noted: complex I mutant cybrid cells, 72 h, stronger effect = higher value.
Where [10] appears, read: measured here: epithelial PC-3E GFP cell survival.
Setting [11] is: measured here: mesenchymal TEM4-18 mCherry cell survival.
The mark [12] stands for this setting: stronger effect = lower value, cell number ratio, induced over uninduced.
[13] abbreviates: measured here: relative caspase fold change +Dox/-Dox.
Setting [14] is: measured here: total cells with miR-34 induction, stronger effect = lower value.
The mark [15] stands for this setting: measured here: total cells without miR-34 induction.
Setting [16] is: MELAS cybrid survival, CellTiter-Glo 48 h, stronger effect = higher value.
Where [17] appears, read: Rieske KO mouse fibroblast survival, CellTiter-Glo 72 h.

Mitogen-activated protein kinase 7 (Homo sapiens), sequence (Q13164 whole entry, looked up, the tested form may be a part): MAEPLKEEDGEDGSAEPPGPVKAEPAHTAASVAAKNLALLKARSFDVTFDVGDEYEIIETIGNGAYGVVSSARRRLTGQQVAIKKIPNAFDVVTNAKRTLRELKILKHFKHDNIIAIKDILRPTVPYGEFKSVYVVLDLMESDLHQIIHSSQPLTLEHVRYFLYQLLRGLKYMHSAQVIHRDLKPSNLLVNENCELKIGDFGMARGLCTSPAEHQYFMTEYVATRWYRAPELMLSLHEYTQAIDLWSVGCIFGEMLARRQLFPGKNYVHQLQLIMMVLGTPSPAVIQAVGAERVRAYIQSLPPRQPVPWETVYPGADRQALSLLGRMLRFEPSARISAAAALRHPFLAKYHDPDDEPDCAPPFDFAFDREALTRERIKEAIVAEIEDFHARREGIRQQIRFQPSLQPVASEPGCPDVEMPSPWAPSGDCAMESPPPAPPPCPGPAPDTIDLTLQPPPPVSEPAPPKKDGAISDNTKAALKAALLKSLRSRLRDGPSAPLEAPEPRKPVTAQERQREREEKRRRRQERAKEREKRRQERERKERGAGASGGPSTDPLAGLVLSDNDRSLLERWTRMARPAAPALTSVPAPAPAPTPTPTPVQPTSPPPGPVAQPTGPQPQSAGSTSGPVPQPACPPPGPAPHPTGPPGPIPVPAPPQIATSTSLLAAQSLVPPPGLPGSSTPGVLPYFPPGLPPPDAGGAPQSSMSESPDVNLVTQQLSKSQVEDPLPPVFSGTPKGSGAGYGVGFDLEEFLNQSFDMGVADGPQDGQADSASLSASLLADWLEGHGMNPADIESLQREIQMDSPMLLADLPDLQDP
6-phosphogluconate dehydrogenase, decarboxylating (Homo sapiens), sequence (P52209 whole entry, looked up): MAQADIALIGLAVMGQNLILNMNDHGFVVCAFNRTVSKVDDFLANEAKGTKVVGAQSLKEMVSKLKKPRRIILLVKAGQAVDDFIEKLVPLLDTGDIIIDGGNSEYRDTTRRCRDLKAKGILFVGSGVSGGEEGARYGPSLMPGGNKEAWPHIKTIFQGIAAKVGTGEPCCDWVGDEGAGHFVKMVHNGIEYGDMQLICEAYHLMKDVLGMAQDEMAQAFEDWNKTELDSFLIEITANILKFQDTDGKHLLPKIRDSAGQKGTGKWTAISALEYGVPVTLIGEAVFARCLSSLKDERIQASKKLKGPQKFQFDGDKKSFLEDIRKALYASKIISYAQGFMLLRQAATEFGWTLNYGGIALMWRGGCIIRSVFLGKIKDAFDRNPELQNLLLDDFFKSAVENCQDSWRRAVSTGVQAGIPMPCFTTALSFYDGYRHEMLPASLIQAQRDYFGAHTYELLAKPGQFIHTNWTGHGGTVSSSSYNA

On to `COc1ccc(-c2coc3cc(O)ccc3c2=O)cc1`, for which the parasite load remaining in [1] was 260% (inactive). For the same compound, the viability in test [1] was 88.5%. Also, the inhibition in [2] was -6.94% (inactive). For the same compound, in [3], the red/green cell ratio (normalised) was 0.93 (inactive). Further, the normalised cell number in [3] (setting [10]) stood at 1.23; in test [3] (setting [11]) it was 1.14. In [4], the call was inactive. The figures for the fold change in test [5] (setting [12]) and in test [5] (setting [13]) were 0.949 (inactive) and 0.624, respectively. Also, the cell count in test [5] (setting [14]) was determined as 7740; in test [5] (setting [15]) it was 8150. In addition, the z-score in [6] (setting [16]) is -0.217 (inactive); in test [6] (setting [17]), 0.38. Further, the luciferase signal in test [7] is 140 AU (inactive).

For `O=C(CCc1ccc(O)cc1)c1c(O)cc(O)cc1O`, the inhibition in test [2] is 4.36% (inactive). Also, in [3], the red/green cell ratio (normalised) was 1.14 (inactive). For the same compound, the normalised cell number in test [3] (setting [10]) was determined as 0.95; in test [3] (setting [11]), 1.08. In addition, the fold change in [5] (setting [12]) is 1 (inactive) and 0.951 (inactive); in test [5] (setting [13]), 1.21 and 0.641. Moreover, the cell count is 10100 and 9910 in test [5] (setting [14]); 10100 and 10400 in test [5] (setting [15]). The z-score in test [6] (setting [16]) is -0.355 (inactive); in test [6] (setting [17]) it was 0.489; in test [9], 1.71 (inactive). In addition, the viability is 108% (inactive) in [8] (at 0.000305 µM, OCI-C5x cells, with rucaparib 10 µM, 100% = cells with rucaparib alone); 119% (inactive) in [8] (at 0.000305 µM, OCI-C5x cells, without rucaparib); 96.8% (active) in [8] (at 0.000305 µM, OCI-P5x cells, with rucaparib 20 µM, 100% = cells with rucaparib alone); 97% (active) in [8] (at 0.000305 µM, OCI-P5x cells, without rucaparib); 115% (inactive) in test [8] (at 0.00122 µM, OCI-C5x cells, with rucaparib 10 µM, 100% = cells with rucaparib alone); 108% (inactive) in test [8] (at 0.00122 µM, OCI-C5x cells, without rucaparib). In addition, the viability is 95.8% (active) in test [8] (at 0.00122 µM, OCI-P5x cells, with rucaparib 20 µM, 100% = cells with rucaparib alone); 99.2% (active) in [8] (at 0.00122 µM, OCI-P5x cells, without rucaparib); 122% (inactive) in [8] (at 0.00488 µM, OCI-C5x cells, with rucaparib 10 µM, 100% = cells with rucaparib alone); 115% (inactive) in [8] (at 0.00488 µM, OCI-C5x cells, without rucaparib); 103% (inactive) in [8] (at 0.00488 µM, OCI-P5x cells, with rucaparib 20 µM, 100% = cells with rucaparib alone); 104% (inactive) in test [8] (at 0.00488 µM, OCI-P5x cells, without rucaparib). Further, the viability is 110% (inactive) in [8] (at 0.0195 µM, OCI-C5x cells, with rucaparib 10 µM, 100% = cells with rucaparib alone); 123% (inactive) in test [8] (at 0.0195 µM, OCI-C5x cells, without rucaparib); 104% (inactive) in [8] (at 0.0195 µM, OCI-P5x cells, with rucaparib 20 µM, 100% = cells with rucaparib alone); 110% (inactive) in test [8] (at 0.0195 µM, OCI-P5x cells, without rucaparib); 116% (inactive) in [8] (at 0.0781 µM, OCI-C5x cells, with rucaparib 10 µM, 100% = cells with rucaparib alone); 121% (inactive) in test [8] (at 0.0781 µM, OCI-C5x cells, without rucaparib). Further, the viability in test [8] (at 0.0781 µM, OCI-P5x cells, with rucaparib 20 µM, 100% = cells with rucaparib alone) was 104% (inactive); in [8] (at 0.0781 µM, OCI-P5x cells, without rucaparib) it was 109% (inactive); in test [8] (at 0.313 µM, OCI-C5x cells, with rucaparib 10 µM, 100% = cells with rucaparib alone), 115% (inactive); in [8] (at 0.313 µM, OCI-C5x cells, without rucaparib) it was 117% (inactive); in test [8] (at 0.313 µM, OCI-P5x cells, with rucaparib 20 µM, 100% = cells with rucaparib alone), 109% (inactive); in test [8] (at 0.313 µM, OCI-P5x cells, without rucaparib), 113% (inactive). For the same compound, the viability in [8] (at 1.25 µM, OCI-C5x cells, with rucaparib 10 µM, 100% = cells with rucaparib alone) was 105% (inactive); in test [8] (at 1.25 µM, OCI-C5x cells, without rucaparib) it was 125% (inactive); in [8] (at 1.25 µM, OCI-P5x cells, with rucaparib 20 µM, 100% = cells with rucaparib alone), 97.8% (active); in test [8] (at 1.25 µM, OCI-P5x cells, without rucaparib), 110% (inactive); in test [8] (at 5 µM, OCI-C5x cells, with rucaparib 10 µM, 100% = cells with rucaparib alone), 109% (inactive); in test [8] (at 5 µM, OCI-C5x cells, without rucaparib) it was 132% (inactive). The viability in test [8] (at 5 µM, OCI-P5x cells, with rucaparib 20 µM, 100% = cells with rucaparib alone) is 108% (inactive); in test [8] (at 5 µM, OCI-P5x cells, without rucaparib), 111% (inactive). Besides, the luciferase signal in [7] is 60 AU (inactive).

For `O=C(/C=C/c1ccc(O)cc1)c1ccc(O)cc1O`, in [2], the inhibition is -4.78% (inactive). For the same compound, the red/green cell ratio (normalised) in test [3] is 1.01 (inactive). Besides, the normalised cell number in test [3] (setting [10]) and in test [3] (setting [11]) was 0.91 in each case. Further, the fold change was 1.12 (inactive) in test [5] (setting [12]) and 0.85 in [5] (setting [13]). In addition, the cell count in [5] (setting [14]) was determined as 9020; in test [5] (setting [15]), 8080. In addition, the luciferase signal in test [7] is 80 AU (inactive). In addition, the z-score in test [9] was -0.25 (inactive).

With `O=C(CCc1ccc(O)cc1)c1c(O)cc(O)cc1O[C@@H]1O[C@H](CO)[C@@H](O)[C@H](O)[C@H]1O`, the parasite load remaining in test [1] is 28.4% (inactive). In addition, the viability in test [1] is 69.5%. For the same compound, in test [2], the inhibition is 5.05% (inactive). Also, the red/green cell ratio (normalised) in test [3] is 1 (inactive). Moreover, the normalised cell number in test [3] (setting [10]) and in test [3] (setting [11]) was 0.89 in each case. Besides, in test [4], the outcome was inactive. Also, the results for the fold change in test [5] (setting [12]) and in test [5] (setting [13]) were 0.867 (inactive) and 1.41, respectively. The cell count amounted to 9120 in test [5] (setting [14]) and 10500 in test [5] (setting [15]). Besides, the z-score in [6] (setting [16]) was -0.633 (inactive); in test [6] (setting [17]), -1.43; in test [9], -0.075 (inactive). Moreover, in [7], the luciferase signal is 28 AU (inactive).

Usually viability stands for a read-out of living cells in per cent, often relative to untreated cells. One may read the inhibition as the change of the read-out against control, counted positive when it falls.
